These sequences were tested on RARb homodimer (NR concentration 270 nM) (assay: PBM binding z-score (relative to random genomic background probes); higher = stronger binding; sequences stand for … in GC…GCGATTGACAGCGTAGAATGAAGG).
Outline: (§1)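 Scanned fluorescence from custom Agilent 4×180K protein-binding microarrays was regression-normalized. Binding z-scores use random background probes as reference. Ligand-free nuclear receptor dimers were incubated on the arrays for 1 h and detected with antibodies against each partner (one per run).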
Sequence TAGCATAGGTCATTGGGCCAGTATAGTACGCATC has a PBM binding z-score of 3.23.
In the case of CCAACTAGGTCAAAGGTCAAAGTCGAGCCAACCA, the PBM binding z-score is reported as 5.33.
For CCTACTGGGCCAAAAGTCATTGATTCCAATGCTC, the PBM binding z-score was 0.0261.
With GCTGATAGGTCAACTGATGGTCAGCTAAAGCTCG the PBM binding z-score was 3.72.
In the case of CCTACTGGGCCACGCAAGGTCATTGATTCAGTGA, the PBM binding z-score is reported as 3.66.
Work on TCATATAGGTAAAGGTGAAAGTCGAACGATATGA yielded a PBM binding z-score of 1.71.
CGTCCAAGGTCGGCAGGTCAGTGAAAGCGACGTG showed a PBM binding z-score of 3.1.
TCTAGCAGGCCAGATGGTCACTCAAGAGGTACGG showed a PBM binding z-score of 0.18.
For ACAGACAGGTGAGTGAAGTTAACTCAGCTGGACG, the PBM binding z-score was -0.414.
With CAAACTAGGTCAAGGCCAAAGTCGGTTTGTGCCA the PBM binding z-score was 3.53.
Work on TAATATAGGTAAAAGGTGAAAGTCGGTGTGGTAA yielded a PBM binding z-score of 2.01.
GCTTGTAGATCAAGGATAAGAAAGACTAAGCTAA was tested, and the PBM binding z-score was -1.36.
In the case of TCGAGTAGGTGAGTCGGGGCATTCAGCCAACATA, the PBM binding z-score is reported as 0.348.
Work on TATACAGGGTCAAAGGCCAGAGAACGAATGTCGA yielded a PBM binding z-score of 3.31.
In the case of CGAACTAGGTCATTGACAGGACAGTCAATAGTAA, the PBM binding z-score is reported as 2.6.
CCTACTGGGCCAAAGGGCATTGATTCCAATGCTC gave a PBM binding z-score of 1.16.
Work on ATCCAAAGGTCGAAGGTGAGTATACCCACCCGAA yielded a PBM binding z-score of 2.66.
CCTAGCAGTCCAATCTGGGTCACTCAAGGCTTGA gave a PBM binding z-score of 2.02.

What follows are sequences tested on RARg:RXRa (NR concentration 270 nM, RXRa partner concentration 90 nM) in the same assay as above.
Outline: as §1
With CGTCCAAGGTCAGAGAGGTCAGTCAATGCCGAGT the PBM binding z-score was 6.53.
Sequence AGAATCAGGTTATTAAGATCAGGGAATTGCGGTC has a PBM binding z-score of 0.291.
With GATACAGCGTCAAGGCCAGAGTACGCGTATTGAT the PBM binding z-score was -0.245.
ATCTCTAGGTAACAAGTTCAGTGGAAGAGAGGAC gave a PBM binding z-score of 1.22.
AGAATGAGGTTATCAAGATCAGGGAATTGCGGTC gave a PBM binding z-score of 1.5.
GAGACTGGGGCAAAGCAGGTTACCATAAGGTTGG gave a PBM binding z-score of 0.842.
In the case of CAGACTGGGGCATAAGGTTACCATAAGCCAGCCC, the PBM binding z-score is reported as 1.9.
Work on CTCGAAAGGTCGGTTGAGGTGCGTATACGGATAA yielded a PBM binding z-score of 2.59.
For ATCGAAATGTCGAAGGTGAGTATACCCACCCGAA, the PBM binding z-score was 0.233.
In the case of TCTAGTTGGTCACGGTGGTCACACACGACGGGTA, the PBM binding z-score is reported as 1.53.
Work on AGAATGAGGTTATTTAGATCAGGGAATTGCGGTC yielded a PBM binding z-score of 1.13.
In the case of TAGCCTAGGTCATGGCCCAGTATACCACGCGAAC, the PBM binding z-score is reported as 4.47.
GGTACGAGGGCATTCGAGTTGATAGCATGGCGAT showed a PBM binding z-score of 1.06.
In the case of CGAACTCGGTCAGAACAGGACAGTGAAGGATGAT, the PBM binding z-score is reported as 1.4.
Sequence CCTTACGGGTCCAGGTTATAGCACGGGTGGTACG has a PBM binding z-score of -0.0416.
Sequence CCTATTAGTTGAGCATAAGGGCAACCGAAGCTCG has a PBM binding z-score of 0.728.
With CCTGACGGGTCACTCCAGGTTATAGCATCGGAGT the PBM binding z-score was 3.82.
Sequence CAAACTAGGTCACCGGAAGGTCAAATTCCGCATG has a PBM binding z-score of 8.17.
TGAATGAGGTTAAAGATTAGGGAACGTGGCGTCG showed a PBM binding z-score of 1.91.
For GCTATTAGTTGAAAGGGCTACCGAATGATTCTCG, the PBM binding z-score was -0.023.
Work on TCAGACAGGTGAAGGTAACTCTGGTACGCAGTCG yielded a PBM binding z-score of 0.492.
ATCTCTAGGTCAGACTCAGTTCAGTGAAGAACGC gave a PBM binding z-score of 3.81.
Work on TAGCATAGGTCATTGGGCCAGTATAGTACGCATC yielded a PBM binding z-score of 4.88.
CCAACTAGGTCAAAGGTCAAAGTCGAGCCAACCA showed a PBM binding z-score of 9.03.
With CCTACTGGGCCAAAAGTCATTGATTCCAATGCTC the PBM binding z-score was 0.13.
For GCTGATAGGTCAACTGATGGTCAGCTAAAGCTCG, the PBM binding z-score was 6.23.
CCTACTGGGCCACGCAAGGTCATTGATTCAGTGA gave a PBM binding z-score of 3.09.
For TCATATAGGTAAAGGTGAAAGTCGAACGATATGA, the PBM binding z-score was 1.65.
Work on CGTCCAAGGTCGGCAGGTCAGTGAAAGCGACGTG yielded a PBM binding z-score of 3.38.
Work on TCTAGCAGGCCAGATGGTCACTCAAGAGGTACGG yielded a PBM binding z-score of 0.0724.
For ACAGACAGGTGAGTGAAGTTAACTCAGCTGGACG, the PBM binding z-score was -0.0567.
In the case of CAAACTAGGTCAAGGCCAAAGTCGGTTTGTGCCA, the PBM binding z-score is reported as 3.91.
Work on TAATATAGGTAAAAGGTGAAAGTCGGTGTGGTAA yielded a PBM binding z-score of 2.15.
Work on GCTTGTAGATCAAGGATAAGAAAGACTAAGCTAA yielded a PBM binding z-score of -0.352.
TCGAGTAGGTGAGTCGGGGCATTCAGCCAACATA gave a PBM binding z-score of -0.294.
Sequence TATACAGGGTCAAAGGCCAGAGAACGAATGTCGA has a PBM binding z-score of 5.7.
For CGAACTAGGTCATTGACAGGACAGTCAATAGTAA, the PBM binding z-score was 4.51.
CCTACTGGGCCAAAGGGCATTGATTCCAATGCTC was tested, and the PBM binding z-score was 1.06.
ATCCAAAGGTCGAAGGTGAGTATACCCACCCGAA gave a PBM binding z-score of 4.58.
With CCTAGCAGTCCAATCTGGGTCACTCAAGGCTTGA the PBM binding z-score was 0.766.

These sequences were tested on RARg homodimer (NR concentration 270 nM) in the same assay as above.
Outline: as §1
In the case of CGTCCAAGGTCAGAGAGGTCAGTCAATGCCGAGT, the PBM binding z-score is reported as 7.2.
AGAATCAGGTTATTAAGATCAGGGAATTGCGGTC showed a PBM binding z-score of 0.541.
Work on GATACAGCGTCAAGGCCAGAGTACGCGTATTGAT yielded a PBM binding z-score of 0.129.
With ATCTCTAGGTAACAAGTTCAGTGGAAGAGAGGAC the PBM binding z-score was 1.25.
AGAATGAGGTTATCAAGATCAGGGAATTGCGGTC gave a PBM binding z-score of 1.12.
For GAGACTGGGGCAAAGCAGGTTACCATAAGGTTGG, the PBM binding z-score was 0.776.
Work on CAGACTGGGGCATAAGGTTACCATAAGCCAGCCC yielded a PBM binding z-score of 1.41.
CTCGAAAGGTCGGTTGAGGTGCGTATACGGATAA showed a PBM binding z-score of 2.85.
ATCGAAATGTCGAAGGTGAGTATACCCACCCGAA gave a PBM binding z-score of 0.587.
TCTAGTTGGTCACGGTGGTCACACACGACGGGTA showed a PBM binding z-score of 1.77.
AGAATGAGGTTATTTAGATCAGGGAATTGCGGTC gave a PBM binding z-score of 0.824.
With TAGCCTAGGTCATGGCCCAGTATACCACGCGAAC the PBM binding z-score was 4.41.
Work on GGTACGAGGGCATTCGAGTTGATAGCATGGCGAT yielded a PBM binding z-score of 1.61.
For CGAACTCGGTCAGAACAGGACAGTGAAGGATGAT, the PBM binding z-score was 1.81.
CCTTACGGGTCCAGGTTATAGCACGGGTGGTACG showed a PBM binding z-score of 0.158.
Sequence CCTATTAGTTGAGCATAAGGGCAACCGAAGCTCG has a PBM binding z-score of 0.652.
CCTGACGGGTCACTCCAGGTTATAGCATCGGAGT showed a PBM binding z-score of 3.7.
In the case of CAAACTAGGTCACCGGAAGGTCAAATTCCGCATG, the PBM binding z-score is reported as 7.31.
TGAATGAGGTTAAAGATTAGGGAACGTGGCGTCG was tested, and the PBM binding z-score was 1.29.
GCTATTAGTTGAAAGGGCTACCGAATGATTCTCG was tested, and the PBM binding z-score was 0.197.
TCAGACAGGTGAAGGTAACTCTGGTACGCAGTCG showed a PBM binding z-score of 0.535.
For ATCTCTAGGTCAGACTCAGTTCAGTGAAGAACGC, the PBM binding z-score was 4.03.
In the case of TAGCATAGGTCATTGGGCCAGTATAGTACGCATC, the PBM binding z-score is reported as 4.65.
CCAACTAGGTCAAAGGTCAAAGTCGAGCCAACCA was tested, and the PBM binding z-score was 7.43.
Work on CCTACTGGGCCAAAAGTCATTGATTCCAATGCTC yielded a PBM binding z-score of 0.053.
In the case of GCTGATAGGTCAACTGATGGTCAGCTAAAGCTCG, the PBM binding z-score is reported as 6.12.
CCTACTGGGCCACGCAAGGTCATTGATTCAGTGA gave a PBM binding z-score of 2.61.
TCATATAGGTAAAGGTGAAAGTCGAACGATATGA gave a PBM binding z-score of 1.43.
Work on CGTCCAAGGTCGGCAGGTCAGTGAAAGCGACGTG yielded a PBM binding z-score of 3.66.
Sequence TCTAGCAGGCCAGATGGTCACTCAAGAGGTACGG has a PBM binding z-score of 0.0188.
ACAGACAGGTGAGTGAAGTTAACTCAGCTGGACG gave a PBM binding z-score of 0.156.
CAAACTAGGTCAAGGCCAAAGTCGGTTTGTGCCA gave a PBM binding z-score of 4.51.
TAATATAGGTAAAAGGTGAAAGTCGGTGTGGTAA gave a PBM binding z-score of 1.32.
GCTTGTAGATCAAGGATAAGAAAGACTAAGCTAA gave a PBM binding z-score of -0.0867.
In the case of TCGAGTAGGTGAGTCGGGGCATTCAGCCAACATA, the PBM binding z-score is reported as -0.378.
For TATACAGGGTCAAAGGCCAGAGAACGAATGTCGA, the PBM binding z-score was 5.34.
CGAACTAGGTCATTGACAGGACAGTCAATAGTAA gave a PBM binding z-score of 4.14.
For CCTACTGGGCCAAAGGGCATTGATTCCAATGCTC, the PBM binding z-score was 0.727.
Sequence ATCCAAAGGTCGAAGGTGAGTATACCCACCCGAA has a PBM binding z-score of 4.35.
CCTAGCAGTCCAATCTGGGTCACTCAAGGCTTGA showed a PBM binding z-score of 0.694.
